Records with an inconclusive call do not appear. Activity calls are given as the source filed them. How the source made its calls: active means hit-call score of the fitted dose curve at least 0.9, where 1 is the maximum; inconclusive means response in the unintended direction; inactive means score below 0.9.
Columns and labels:
[1] = target: rat Neonicotinoid receptor (NNR), Chrna7 (gene 25302) (UniProt Q05941); assay: NVS_LGIC_rNNR_BungSens: NovaScreen (NVS) Ligand-Gated Ion Channel Assay for rat Neonicotinoid receptor (NNR) (AID 2283315)
Protocol: NVS_LGIC_rNNR_BungSens is a biochemical, single-readout assay that uses extracted gene-proteins from Rat cortical membranes in a tissue-based cell-free assay. Measurements were taken 2.5 hours after chemical dosing in a 48-well plate.NVS_LGIC_rNNR_BungSens is one of one assay component(s) measured or calculated from the NVS_LGIC_rNNR_BungSens assay. It is designed to make measurements of radioligand binding, a form of binding reporter, as detected with scintillation counting signals by Filter-based radiodetection technology.Data from the assay component NVS_LGIC_rNNR_BungSens was analyzed into 1 assay endpoint. This assay endpoint, NVS_LGIC_rNNR_BungSens, was analyzed in the positive analysis fitting direction relative to DMSO as the negative control and baseline of activity. Using a type of binding reporter, loss-of-signal activity can be used to understand changes in the binding as they relate to the gene Chrna7. Furthermore, this assay endpoint can be referred to as a primary readout, because the performed assay has only produced 1 assay endpoint. To generalize the intended target to other relatable targets, this assay endpoint is annotated to the ion channel intended target family, where the subfamily is ligand-gated ion channel.
Binding assays used specific radioligands (tritiated, iodinated) with non-radioactive competitive displacement ligands in agonist or antagonist protocols (as indicated) and various reference compounds and inhibitors to titrate specific binding to receptors and transporters. Most enzyme assays (CYPs, kinases, phosphatases, proteases, HDACs) used recombinant protein and specific substrates (fluorescence mostly, some colorimetric and radioactive) and inhibitors, followed by a biochemical separation of substrate and product. All assays for the biochemical HTS were initially run in duplicate at a single concentration (10 uM for CYP450 assays and 25 uM for all others). […] Each assay was run with positive and negative controls, and concurrent controls on every plate. The follow-up (secondary) screen tested active chemical-pairs in concentration series, as well as a few additional assays not tested in the primary screen, some selected negative inactives, and several cases re-run in the concentration series for confirmatory purposes.

[2] = target: rat Neurokinin-1 Receptor (NK1), Tacr1 (gene 24807) (UniProt P14600); assay: NVS_GPCR_rNK1: NovaScreen (NVS) G Protein-Coupled Receptor Assay for rat Neurokinin-1 Receptor (NK1) (AID 2283309)
Outline: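 Competitive radioligand binding to NK1 in rat submaxillary membranes, 1 h incubation, filtration and scintillation read-out. Compounds first screened at 25 uM in duplicate, then concentration-response for actives; signal loss relative to DMSO.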

[3] = target: rat Opioid Receptor, Non-selective Binding, Oprm1 (gene 25601) (UniProt P33535); assay: NVS_GPCR_rOpiate_NonSelective: NovaScreen (NVS) G Protein-Coupled Receptor Assay for rat Opioid Receptor, Non-selective Binding (AID 2283318)
Outline: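 Filter-based radioligand displacement using rat forebrain membrane preparations, measured 1.5 h post-dosing. Single-concentration duplicate screen at 25 uM, follow-up in concentration series; activity taken as signal loss relative to DMSO.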

Adra2b (gene 24174) = Adra2b (gene 24174) (UniProt P19328); assay: NVS_GPCR_rmAdra2B: NovaScreen (NVS) G Protein-Coupled Receptor Assay for hybird cells Adrenergic, Alpha 2B Receptor (Adra2B) (AID 2283306)
Outline: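 Compounds screened first at 25 uM in duplicate, with actives followed up in concentration-response; specific radioligand displacement from hybrid neuroglioma/blastoma cell membrane preparations measured by filter scintillation counting after 1 h, normalized to DMSO.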

[4] = target: rat Opioid Receptor, Non-selective Sodium (Na+) Binding, Oprm1 (gene 25601) (UniProt P33535); assay: NVS_GPCR_rOpiate_NonSelectiveNa: NovaScreen (NVS) G Protein-Coupled Receptor Assay for rat Opioid Receptor, Non-selective Sodium (Na+) Binding (AID 2283311)
Outline: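 Filtration radioligand binding on rat forebrain membrane preparations, read 1.5 h after dosing. Single-concentration 25 µM primary screen in duplicate, followed by singleton concentration series to 50 µM max for actives; DMSO baseline.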

[5] = target: Metabotropic glutamate receptor 1 (Rattus norvegicus) (UniProt P23385); assay: NVS_GPCR_rmMGluR1: NovaScreen (NVS) G Protein-Coupled Receptor Assay for rat Glutamate Metabotropic Receptor 1 (MGluR1) (AID 2283305)
Outline: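 Binding to native receptor from rat cerebellum extract, measured as displacement of a radioligand (scintillation counting, filter separation) after 1 hour. Compounds tested at 25 uM in duplicate, then titrated to a 50 uM maximum.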

[6] = target: rat Neurokinin-3 Receptor (NK3), Tacr3 (gene 24808) (UniProt P16177); assay: NVS_GPCR_rNK3: NovaScreen (NVS) G Protein-Coupled Receptor Assay for rat Neurokinin-3 Receptor (NK3) (AID 2283310)
Outline: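 Filter-based radioligand displacement on rat cortex membrane preparations, read by scintillation 2 h post-dose. Chemicals first tested in duplicate at 25 uM; actives followed up in concentration series with a 50 uM maximum.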

[7] = target: rat Somatostatin Receptor (SST), Sstr1 (gene 25033) (UniProt P28646); assay: NVS_GPCR_rSST: NovaScreen (NVS) G Protein-Coupled Receptor Assay for rat Somatostatin Receptor (SST) (AID 2283314)
Outline: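 Single-concentration duplicate screen (25 uM), then concentration-response up to 50 uM for chemicals passing a threshold such as 30% inhibition. Membranes came from rat forebrain. Binding was measured 1 h post-dose by filter radiodetection and scintillation, relative to DMSO.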

Chain of rat Neonicotinoid receptor (NNR), Chrna7 (gene 25302) (Q05941 whole entry, looked up): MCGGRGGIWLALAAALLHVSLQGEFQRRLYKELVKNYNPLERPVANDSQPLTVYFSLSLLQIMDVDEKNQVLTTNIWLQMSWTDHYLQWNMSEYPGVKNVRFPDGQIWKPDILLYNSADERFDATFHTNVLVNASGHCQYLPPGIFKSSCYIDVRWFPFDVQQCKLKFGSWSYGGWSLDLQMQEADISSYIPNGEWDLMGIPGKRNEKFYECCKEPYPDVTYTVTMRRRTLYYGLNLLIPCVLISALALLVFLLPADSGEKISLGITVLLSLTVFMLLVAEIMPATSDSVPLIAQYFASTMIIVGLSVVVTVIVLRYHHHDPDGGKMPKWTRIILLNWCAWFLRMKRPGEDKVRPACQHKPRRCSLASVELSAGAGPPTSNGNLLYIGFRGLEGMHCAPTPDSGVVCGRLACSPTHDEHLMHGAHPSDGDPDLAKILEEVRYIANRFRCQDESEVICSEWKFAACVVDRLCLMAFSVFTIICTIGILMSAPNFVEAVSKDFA
Chain of rat Opioid Receptor, Non-selective Binding, Oprm1 (gene 25601) (P33535 whole entry, looked up): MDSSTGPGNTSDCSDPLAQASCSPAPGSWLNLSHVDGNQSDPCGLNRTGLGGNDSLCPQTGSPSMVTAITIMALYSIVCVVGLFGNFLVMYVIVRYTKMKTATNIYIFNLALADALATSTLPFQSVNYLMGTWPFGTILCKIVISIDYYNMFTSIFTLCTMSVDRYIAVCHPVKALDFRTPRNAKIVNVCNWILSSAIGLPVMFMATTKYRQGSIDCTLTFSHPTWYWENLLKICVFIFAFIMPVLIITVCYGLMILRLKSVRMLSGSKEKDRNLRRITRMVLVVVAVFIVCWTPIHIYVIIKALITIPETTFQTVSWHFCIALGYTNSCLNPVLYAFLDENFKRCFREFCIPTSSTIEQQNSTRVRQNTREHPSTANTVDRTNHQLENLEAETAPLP
Chain of rat Opioid Receptor, Non-selective Sodium (Na+) Binding, Oprm1 (gene 25601) (P33535 whole entry, looked up): as above
Chain of rat Neurokinin-3 Receptor (NK3), Tacr3 (gene 24808) (P16177 whole entry, looked up): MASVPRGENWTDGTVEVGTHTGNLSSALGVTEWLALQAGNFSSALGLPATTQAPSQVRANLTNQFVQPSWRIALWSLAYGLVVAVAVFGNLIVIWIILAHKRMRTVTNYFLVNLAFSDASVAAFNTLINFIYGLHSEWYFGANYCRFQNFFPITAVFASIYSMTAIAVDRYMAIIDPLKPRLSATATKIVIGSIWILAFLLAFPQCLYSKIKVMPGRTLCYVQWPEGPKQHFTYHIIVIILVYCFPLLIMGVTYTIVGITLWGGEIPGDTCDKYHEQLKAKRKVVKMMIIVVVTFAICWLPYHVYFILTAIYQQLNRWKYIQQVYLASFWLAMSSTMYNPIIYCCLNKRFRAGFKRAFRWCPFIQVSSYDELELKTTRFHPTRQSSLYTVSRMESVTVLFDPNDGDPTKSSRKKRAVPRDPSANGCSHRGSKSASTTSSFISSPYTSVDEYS
Chain of rat Neurokinin-1 Receptor (NK1), Tacr1 (gene 24807) (P14600 whole entry, looked up): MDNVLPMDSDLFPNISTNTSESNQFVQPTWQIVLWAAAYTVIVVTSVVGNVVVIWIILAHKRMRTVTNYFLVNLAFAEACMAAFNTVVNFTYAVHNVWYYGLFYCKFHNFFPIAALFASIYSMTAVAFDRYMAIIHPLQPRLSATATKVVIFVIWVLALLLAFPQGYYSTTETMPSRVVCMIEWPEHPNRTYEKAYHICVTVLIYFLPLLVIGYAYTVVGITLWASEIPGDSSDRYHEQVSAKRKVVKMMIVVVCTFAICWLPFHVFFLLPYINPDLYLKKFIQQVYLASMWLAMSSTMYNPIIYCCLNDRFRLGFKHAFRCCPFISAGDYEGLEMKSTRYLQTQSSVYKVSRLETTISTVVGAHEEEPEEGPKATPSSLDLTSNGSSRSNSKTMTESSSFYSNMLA
Chain of Adra2b (gene 24174) (P19328 whole entry, looked up): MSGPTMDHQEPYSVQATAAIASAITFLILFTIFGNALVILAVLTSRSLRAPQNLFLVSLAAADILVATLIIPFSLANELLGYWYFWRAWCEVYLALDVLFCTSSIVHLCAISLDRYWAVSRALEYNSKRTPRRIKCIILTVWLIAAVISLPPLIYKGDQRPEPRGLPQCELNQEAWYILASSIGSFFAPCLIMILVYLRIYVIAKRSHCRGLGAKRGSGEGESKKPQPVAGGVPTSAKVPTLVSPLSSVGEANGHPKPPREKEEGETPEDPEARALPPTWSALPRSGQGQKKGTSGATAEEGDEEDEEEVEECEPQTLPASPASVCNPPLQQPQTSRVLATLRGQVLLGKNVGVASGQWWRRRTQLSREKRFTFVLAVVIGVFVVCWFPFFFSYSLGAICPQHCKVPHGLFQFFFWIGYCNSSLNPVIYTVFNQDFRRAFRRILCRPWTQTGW
Chain of rat Somatostatin Receptor (SST), Sstr1 (gene 25033) (P28646 whole entry, looked up): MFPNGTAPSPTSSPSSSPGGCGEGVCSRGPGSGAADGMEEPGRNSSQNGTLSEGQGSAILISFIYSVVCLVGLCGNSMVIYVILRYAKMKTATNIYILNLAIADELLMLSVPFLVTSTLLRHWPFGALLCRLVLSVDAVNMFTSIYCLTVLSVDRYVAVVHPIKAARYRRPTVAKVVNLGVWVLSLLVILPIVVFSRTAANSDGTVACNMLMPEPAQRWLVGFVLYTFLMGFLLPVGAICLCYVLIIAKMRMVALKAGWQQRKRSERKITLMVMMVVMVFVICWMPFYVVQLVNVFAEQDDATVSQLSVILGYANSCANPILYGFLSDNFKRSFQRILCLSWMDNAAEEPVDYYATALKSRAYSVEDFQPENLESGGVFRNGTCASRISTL
Chain of Metabotropic glutamate receptor 1 (Rattus norvegicus) (P23385 whole entry, looked up): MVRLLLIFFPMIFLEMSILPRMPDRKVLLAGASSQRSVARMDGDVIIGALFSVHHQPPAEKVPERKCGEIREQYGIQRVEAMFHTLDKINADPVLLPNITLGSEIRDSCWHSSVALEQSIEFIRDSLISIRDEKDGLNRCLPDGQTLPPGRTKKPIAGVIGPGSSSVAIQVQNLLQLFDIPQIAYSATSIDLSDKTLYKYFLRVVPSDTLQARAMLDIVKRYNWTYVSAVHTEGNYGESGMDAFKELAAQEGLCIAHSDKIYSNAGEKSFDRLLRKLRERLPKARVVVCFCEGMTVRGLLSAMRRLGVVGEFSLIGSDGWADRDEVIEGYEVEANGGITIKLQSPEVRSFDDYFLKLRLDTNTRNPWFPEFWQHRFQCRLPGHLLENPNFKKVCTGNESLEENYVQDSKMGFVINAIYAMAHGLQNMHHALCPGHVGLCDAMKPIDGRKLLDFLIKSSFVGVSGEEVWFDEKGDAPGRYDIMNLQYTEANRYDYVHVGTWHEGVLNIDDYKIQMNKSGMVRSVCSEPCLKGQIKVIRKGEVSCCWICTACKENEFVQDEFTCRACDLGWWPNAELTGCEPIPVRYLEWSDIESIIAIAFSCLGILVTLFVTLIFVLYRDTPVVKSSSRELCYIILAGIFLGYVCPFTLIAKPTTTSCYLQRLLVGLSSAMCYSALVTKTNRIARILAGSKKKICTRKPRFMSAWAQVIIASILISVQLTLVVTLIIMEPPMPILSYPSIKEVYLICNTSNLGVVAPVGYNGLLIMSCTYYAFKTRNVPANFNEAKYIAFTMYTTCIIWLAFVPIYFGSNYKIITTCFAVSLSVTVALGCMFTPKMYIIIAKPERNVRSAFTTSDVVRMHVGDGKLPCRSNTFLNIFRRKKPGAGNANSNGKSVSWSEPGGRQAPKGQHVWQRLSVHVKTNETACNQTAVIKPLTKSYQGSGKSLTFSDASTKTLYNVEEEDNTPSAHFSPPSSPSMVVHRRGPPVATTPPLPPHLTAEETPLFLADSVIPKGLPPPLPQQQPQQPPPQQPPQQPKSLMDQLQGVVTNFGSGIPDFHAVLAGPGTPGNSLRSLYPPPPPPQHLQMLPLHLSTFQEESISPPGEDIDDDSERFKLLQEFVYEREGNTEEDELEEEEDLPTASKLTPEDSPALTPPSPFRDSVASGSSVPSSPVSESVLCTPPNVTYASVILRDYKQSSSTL

**Q.** Which outcome [1] does the source give for CCC(C)(C)C1CCC(O)CC1 (stereo unspecified) here?
**A.** inactive

**Q.** For O=c1c(-c2ccc(O)cc2)coc2cc(O)ccc12, which outcome [2] is on record?
**A.** inactive

**Q.** And the outcome [1]?
**A.** inactive

**Q.** What about the outcome [3] of the same molecule?
**A.** inactive

**Q.** With CCN(CC)CCNc1ccc(CNC=O)c2sc3ccc(OC)cc3c(=O)c12 as the molecule, how does the AC50 (Adra2b (gene 24174)) read?
**A.** 9 µM (active)

**Q.** And the outcome [4]?
**A.** inactive

**Q.** And the AC50 [1]?
**A.** 29.3 µM (active)

**Q.** And the outcome [3]?
**A.** inactive

**Q.** CCCCCCCCCCCCc1ccccc1S(=O)(=O)O was tested. Which AC50 [5] did it give?
**A.** 8.71 µM (active)

**Q.** What about the AC50 (Adra2b (gene 24174)) of the same molecule?
**A.** 25 µM (active)

**Q.** How did the AC50 (Adra2b (gene 24174)) turn out when CC(=O)NC1(c2cccc(F)c2)CCN(CC[C@@]2(c3ccc(Cl)c(Cl)c3)CN(c3ccccc3)C(=O)CO2)CC1 was run?
**A.** 11 µM (active)

**Q.** What about the AC50 [2] of the same molecule?
**A.** 14.5 µM (active)

**Q.** What about the AC50 [6] of the same molecule?
**A.** 0.713 µM (active)

**Q.** And the AC50 [4]?
**A.** 10.5 µM (active)

**Q.** And the AC50 [7]?
**A.** 9.18 µM (active)

**Q.** What about the AC50 [3] of the same molecule?
**A.** 7.82 µM (active)

**Q.** How did the outcome [6] turn out when Cc1oc(-c2ccccc2)nc1CCOc1ccc(C[C@H](Nc2ccccc2C(=O)c2ccccc2)C(=O)O)cc1 was run?
**A.** inactive

**Q.** What about the outcome [3] of the same molecule?
**A.** inactive

**Q.** Which outcome (Adra2b (gene 24174)) does the source give for NC(=O)N(O)[C@@H]1C=C[C@H](Oc2cccc(Oc3ccc(F)cc3)c2)C1 here?
**A.** inactive

**Q.** What about the outcome [2] of the same molecule?
**A.** inactive

**Q.** What about the outcome [7] of the same molecule?
**A.** inactive

**Q.** What about the outcome [3] of the same molecule?
**A.** inactive

**Q.** CC[C@H](c1ccc(O)cc1)[C@@H](CC)c1ccc(O)cc1 was tested. Which outcome [6] did it give?
**A.** inactive

**Q.** What about the AC50 [4] of the same molecule?
**A.** 1.77 µM (active)

**Q.** And the outcome [1]?
**A.** inactive

**Q.** What about the AC50 [3] of the same molecule?
**A.** 5.14 µM (active)

From PubChem BioAssay (EPA / NIEHS)
